# Compounds with a hit are over-represented: about 11% of the library has one in this group of screens.
# ALDH1A1 inh: inhibitors of human aldehyde dehydrogenase 1A1 | Potency, µM (top dose mostly 75.3 µM), for the others: at the highest dose activity, negative = inhibition, actives largely listed as inhibitors | 7.3% of 220,000 active | P00352 | Purified ALDH1A1, NADH fluorescence, propionaldehyde substrate;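 further: potency means the concentration at half of the fitted maximal effect; plate controls were no enzyme wells and a reference inhibitor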
# PNC assembly inh: inhibitors of perinucleolar compartment assembly; PC3M PTB-GFP, PNC prevalence imaging, 16 h; active compounds read low; activity change (PNC), negative = inhibition, % at 10 µM; 3.1% of 140,000 active; AID 2417;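 active means readout at or below -70, meaning at least 70% loss of cells showing the perinucleolar compartment, a nuclear body marking cancer cells; inconclusive means readout between -30 and a set limit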;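 further: plate controls were DMSO wells for no effect and camptothecin positive control wells for full effect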
#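 Compounds are pinned in duplicate onto adhered PC3M cells stably expressing GFP-tagged PTB and incubated 16 h at 37 C. Cells are then fixed, nuclei stained with Hoechst, and PNC-positive cells counted.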
# HPGD inh: inhibitors of human 15-hydroxyprostaglandin dehydrogenase (HPGD); P15428; purified HPGD, NADH fluorescence kinetic, PGE2 substrate; Potency, µM, for the others: top-dose activity change, negative = inhibition, actives largely listed as inhibitors; 4.3% of 150,000 active; further: potency means the concentration at half of the fitted maximal effect
#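 20 nM HPGD preincubated 15 min at room temperature with compound in 50 mM Tris-HCl pH 8, 0.01% Tween 20. Started with 1 mM NAD+ and 30 uM prostaglandin E2; NADH fluorescence (360/450 nm) read 5 times over 30-s intervals, last minus first.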
# The depositor's hits bear a star; ? = inconclusive; . = no result given; [ ] = another dose, or the depositor's remark. Unless noted, the call rests on the fitted dose curve; in most records, active means well fitted inhibition curve with a large enough effect (not every such curve was filed as active); inconclusive means small, poorly fitted or top-dose-only effect, or another doubt; inactive means no such curve, though single readings can be large or run the other way. Unless noted, on the % scale 0 is the no-effect control and ±100 the full control effect.
SMILES,ALDH1A1 inh,PNC assembly inh,HPGD inh
O=S(=O)(CCN1CCN(C(c2ccccc2)c2ccccc2)CC1)C(F)(F)F,0.35µM*,27,-6%
O=C(NCc1ccccc1Cl)C(=O)NCC(c1ccco1)N1CCOCC1 (centres undefined),-5%,.,.
O/N=C/c1ccc(-c2cc(Cl)ccc2Cl)o1,2%,7,4.5µM*
CCOc1ccc(NC(C(=O)Nc2cccc(C(C)=O)c2)c2ccccc2)cc1 (centres undefined),-3%,-9,-5%
Cc1cccc(NC(=S)NNC(=O)c2csc3c2CCCC3)c1,?,26,1%
COCCOC(=O)c1c(NC(=O)CNCc2ccco2)sc(C(N)=O)c1C,10µM*,.,.
CSc1ccc(/C=N/N2CCN(C)CC2)cc1,1%,.,.
CCOC(=O)C1CCCNC1=O (centres undefined),1%,.,.
COC(=O)C1=C(C)NC(C)=C(C(=O)OC)C1c1cc2ccc(C)cc2[nH]c1=O,?,14,-15%
CCCCCCC(=O)OCC(=O)c1ccc2c(c1)NC(=O)CO2,3.5µM*,.,.
Cc1ncc(S(=O)(=O)c2ccccc2)c(-c2ccccc2)n1,-6%,26,-4%
CO/N=C(\c1nonc1N)N1CCN(c2ccc([N+](=O)[O-])cc2Cl)CC1,?,?,-22%
COCC(C)NC(=O)c1cc(-c2ccc(OC)c(OC)c2)on1 (centres undefined),10%,-83*,-11%
O=C(Nc1ccc(Oc2cccc(C(F)(F)F)c2)nc1)c1ccco1,40µM*,.,.
CC(C)(C)c1ccc(-c2nnc(N)o2)cc1,10%,.,.
COc1ccccc1CCNC(=O)CSc1nnc2ccc(-c3ccncc3)nn12,4%,.,.
CCC/C=C(\CCC)C(NC(=O)c1cccs1)c1ccc(C(F)(F)F)cc1 (centres undefined),2%,.,-9%
CCCSC1=C(C#N)C(c2ccc(O)c(OC)c2)CC(=O)N1 (centres undefined),-2%,11,-12%
O=C(NC(=S)Nc1ccccc1N1CCCCC1)c1ccc(-c2cccc([N+](=O)[O-])c2)o1,?,3,-21%
COC(=O)C12CC3(CCC4C5C(C(OCc6ccccc6)C41)C52)OCCO3 (centres undefined),11%[13.5 µM],.,.
CCOC(=O)C1CCCN(C(=O)c2sc3nc(C)nc(N(CC)CC)c3c2C)C1 (centres undefined),3%,-2,14µM*
COc1ccccc1NS(=O)(=O)c1ccc(NN=C2CCCCC2)c([N+](=O)[O-])c1,-5%,-10,-12%
CC1CCCCN1C(=S)Nc1ccc(OC(F)F)cc1 (centres undefined),-8%,?,3%
Cc1ccccc1NC(=O)CSc1nc2n(n1)CCCCC2,-8%,?,-11%
O=[N+]([O-])c1ccc2[nH]ncc2c1,-1%,.,.
SMILES,ALDH1A1 inh,PNC assembly inh,HPGD inh
O=C(O)CCSc1nc2ccccc2s1,25µM*,?,?
O=C(Nc1nnc(-c2ccco2)o1)c1ccc(S(=O)(=O)N2CCCC2)cc1,35µM*,.,.
COc1ccc(C(=O)NCC(=O)N/N=C/c2cn[nH]c2-c2ccccc2)cc1,-9%,.,.
Cc1ccc(C(=O)C(C)Sc2nnc(N)s2)cc1 (centres undefined),0%,.,.
O=C(Nc1nnc(-c2ccncc2)o1)c1ccc(Br)s1,6%,.,.
COCCn1c(C)cc(C(=O)CN2CCCCC2)c1C,4%,.,.
CC(=O)N[C@@H](Cc1ccc(O)cc1)C(=O)O,-1%,.,1%
NC(=O)SCC(=O)Nc1ccc(Cl)cc1,?,-23,4.5µM*
C=CC(C1=CC(=O)C(OC)=C(OC)C1=O)c1ccccc1 (centres undefined),0%,.,20µM*
Cc1ccc(S(=O)(=O)n2nc(-c3ccco3)nc2SCc2ccccc2)cc1,22µM*,?,25µM*
COc1cc(NCC[C@@H]2CCCCN2)c2ncccc2c1,-1%[13.5 µM],.,-14%
O=C1c2ccncc2C(=O)N1Cc1cccc(Cl)c1,1%,9,18µM*
CSC1=N/C(=C\c2ccc(C)o2)C(=O)S1,10µM*,-7,?
COc1ccc(Nc2oc(COc3ccc(C)cc3)nc2C#N)cc1,?,-100*,25µM*
CC(=O)Nc1ccc(Cc2nc3ccccc3[nH]2)cc1,7%,.,.
O=C(CSc1ccc(-c2ccc(Cl)cc2)nn1)Nc1ccc2c(c1)OCCO2,-2%,-14,-8%
COCc1c(C#N)c(NCCc2ccccc2)nc(C)c1[N+](=O)[O-],3%,?,-18%
